# Assay results as given in the supplement of paper PMC7411054.
# Where a name gives a salt, the structure may show the parent alone.
# Key:
# Settings in all cases: treatment time: 24 h
# A549-ACTB-RAB5A [1] = assay: lowest phenotypically active concentration; higher = less potent
# Summary of the method: (§1)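 Phenotypic activity depended on meeting both a deviation and a reproducibility criterion. The fifteen gene-edited A549, HepG2 and WPMY1 reporter lines were treated at 0.3, 1, 3 or 9 µM for 24 h, four wells each, then imaged live with features normalised to solvent control wells. Deviation required ≥3 of 4 wells past the 95th percentile of control Euclidean distances, and reproducibility a median replicate Pearson correlation above the 95th percentile of non-replicates.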
# HepG2-ACTB-RAB5A [2] = assay: as above
# Summary of the method: as §1
# WPMY1-CANX-COX4 [3] = assay: as above
# Summary of the method: as §1
# A549-ACTB-RAB5A [4] = assay: phenotypically active (imaging signature differs from DMSO and reproducible) at any of 0.3-9 uM (binary (1 = active, 0 = inactive)); higher = active
# Summary of the method: as §1
# A549-CANX-COX4 = assay: as above
# Summary of the method: as §1
# A549-GM130-SQSTM1 [5] = assay: as above
# Summary of the method: as §1
# A549-TP53BP1-CLTA = assay: as above
# Summary of the method: as §1
# A549-TUBA1B-RELA [6] = assay: as above
# Summary of the method: as §1
# HepG2-ACTB-RAB5A [7] = assay: as above
# Summary of the method: as §1
# HepG2-CANX-COX4 = assay: as above
# Summary of the method: as §1
# HepG2-GM130-SQSTM1 = assay: as above
# Summary of the method: as §1
# HepG2-TP53BP1-CLTA = assay: as above
# Summary of the method: as §1
# HepG2-TUBA1B-RELA = assay: as above
# Summary of the method: as §1
# WPMY1-ACTB-RAB5A = assay: as above
# Summary of the method: as §1
# WPMY1-CANX-COX4 [8] = assay: as above
# Summary of the method: as §1
# WPMY1-GM130-SQSTM1 = assay: as above
# Summary of the method: as §1
# WPMY1-TP53BP1-CLTA = assay: as above
# Summary of the method: as §1
# WPMY1-TUBA1B-RELA = assay: as above
# Summary of the method: as §1
# A549-GM130-SQSTM1 [9] = assay: lowest phenotypically active concentration; higher = less potent
# Summary of the method: as §1
# A549-TUBA1B-RELA [10] = assay: as above
# Summary of the method: as §1
Compound,lowest phenotypically active concentration (A549-ACTB-RAB5A [1]) [µM],lowest phenotypically active concentration (HepG2-ACTB-RAB5A [2]) [µM],lowest phenotypically active concentration (WPMY1-CANX-COX4 [3]) [µM],phenotypically active (A549-ACTB-RAB5A [4]),phenotypically active (A549-CANX-COX4),phenotypically active (A549-GM130-SQSTM1 [5]),phenotypically active (A549-TP53BP1-CLTA),phenotypically active (A549-TUBA1B-RELA [6]),phenotypically active (HepG2-ACTB-RAB5A [7]),phenotypically active (HepG2-CANX-COX4),phenotypically active (HepG2-GM130-SQSTM1),phenotypically active (HepG2-TP53BP1-CLTA),phenotypically active (HepG2-TUBA1B-RELA),phenotypically active (WPMY1-ACTB-RAB5A),phenotypically active (WPMY1-CANX-COX4 [8]),phenotypically active (WPMY1-GM130-SQSTM1),phenotypically active (WPMY1-TP53BP1-CLTA),phenotypically active (WPMY1-TUBA1B-RELA),lowest phenotypically active concentration (A549-GM130-SQSTM1 [9]) [µM],lowest phenotypically active concentration (A549-TUBA1B-RELA [10]) [µM]
Cc1cccc(C)c1OCC(=O)N[C@@H](Cc1ccccc1)[C@@H](O)C[C@H](Cc1ccccc1)NC(=O)[C@H](C(C)C)N1CCCNC1=O [lopinavir],9,9,9,1 (active),1 (active),0 (inactive),0 (inactive),0 (inactive),1 (active),0 (inactive),0 (inactive),0 (inactive),1 (active),0 (inactive),1 (active),0 (inactive),0 (inactive),0 (inactive),,
CC/C(=C(/c1ccccc1)c1ccc(OCCN(C)C)cc1)c1ccccc1 [tamoxifen],3,9,9,1 (active),1 (active),1 (active),0 (inactive),1 (active),1 (active),0 (inactive),1 (active),1 (active),1 (active),1 (active),1 (active),1 (active),1 (active),1 (active),3,3
c1cc(-c2cc(C3CCNCC3)[nH]n2)ccn1,9,,9,1 (active),1 (active),1 (active),0 (inactive),1 (active),0 (inactive),1 (active),0 (inactive),0 (inactive),0 (inactive),1 (active),1 (active),0 (inactive),0 (inactive),0 (inactive),3,9
Cc1nnc(-c2ccc3occ(-c4ccc(S(C)=O)cc4)c3c2)o1 (centres undefined),9,9,9,1 (active),1 (active),1 (active),1 (active),0 (inactive),1 (active),1 (active),1 (active),0 (inactive),1 (active),1 (active),1 (active),1 (active),1 (active),0 (inactive),9,
CCCCc1oc2ccc(NS(C)(=O)=O)cc2c1C(=O)c1ccc(OCCCN(CCCC)CCCC)cc1 [dronedarone],3,9,9,1 (active),1 (active),1 (active),0 (inactive),1 (active),1 (active),0 (inactive),1 (active),1 (active),1 (active),1 (active),1 (active),0 (inactive),1 (active),1 (active),3,3
C=C1C(=O)O[C@@H]2[C@H]3O[C@]3(C)CCC=C(C)CC[C@@H]12 [Parthenolide],9,9,9,1 (active),1 (active),1 (active),0 (inactive),1 (active),1 (active),1 (active),1 (active),0 (inactive),0 (inactive),1 (active),1 (active),1 (active),0 (inactive),1 (active),9,9
Cc1cc(F)c(Nc2ncnc3cc(OCc4ccccc4)ccc23)cc1O,9,,3,1 (active),1 (active),1 (active),0 (inactive),1 (active),0 (inactive),0 (inactive),0 (inactive),0 (inactive),0 (inactive),0 (inactive),1 (active),0 (inactive),0 (inactive),1 (active),9,9
O=S(=O)(c1cccc2c(O)nccc12)N1CCCNCC1 [HA 1100 hydrochloride],3,9,3,1 (active),1 (active),0 (inactive),1 (active),1 (active),1 (active),1 (active),1 (active),1 (active),0 (inactive),1 (active),1 (active),1 (active),1 (active),1 (active),,9
O=C(O)Cc1cccc(OCCCN(Cc2cccc(C(F)(F)F)c2Cl)CC(c2ccccc2)c2ccccc2)c1 [GW 3965 hydrochloride],9,,,1 (active),1 (active),0 (inactive),0 (inactive),0 (inactive),0 (inactive),1 (active),0 (inactive),0 (inactive),1 (active),0 (inactive),0 (inactive),0 (inactive),0 (inactive),0 (inactive),,
O=C(O)[C@@H]1[C@H]2C[C@H]3c4[nH]c5ccccc5c4CCN3C[C@@H]2CC[C@@H]1O [Yohimbinic acid monohydrate],9,,9,1 (active),0 (inactive),1 (active),1 (active),1 (active),0 (inactive),0 (inactive),0 (inactive),0 (inactive),0 (inactive),1 (active),1 (active),1 (active),1 (active),1 (active),3,9
Cc1noc(C)c1-c1ccc2c(c1)nc(CCc1ccc(OCCCN(C)C)cc1)n2CCN1CCOCC1,9,9,9,1 (active),0 (inactive),1 (active),1 (active),1 (active),1 (active),1 (active),1 (active),1 (active),1 (active),1 (active),1 (active),1 (active),1 (active),1 (active),3,3
